# Data as given in the antibiotic and cytotoxicity screens of Wong et al. (2023).
# Out of some 39,000 compounds screened, about 1,500 (3.8%) were called active. Many of the other results were omitted from the sample, so actives are more common in it than they were.
# Test system: HSkMC (human skeletal muscle cells)
# Assay: cytotoxicity call (relative viability < 0.9)
# Settings: 10 µM
row,Compound,cytotoxicity call
1,Cc1noc(C)c1NC(=O)Nc1ccc2c(c1)C(=O)N([C@@H](C)CO)C[C@H](C)[C@@H](CN(C)C(=O)Nc1cccc3ccccc13)OCCCC[C@@H](C)O2,inactive
2,C[C@H]1CN([C@@H](C)CO)C(=O)c2cc(NC(=O)Nc3ccc(C(F)(F)F)cc3)ccc2O[C@H]1CN(C)Cc1ccc(-c2ccccc2)cc1,active
3,O=C(C[C@H]1C[C@H]2c3cc(NC(=O)Nc4ccccc4F)ccc3O[C@H]2[C@@H](CO)O1)NCc1ccc(Oc2ccccc2)cc1,active
4,COc1ccc(C#Cc2ccc([C@@H]3[C@@H](CO)N4CCCCN(S(=O)(=O)c5cn(C)cn5)C[C@@H]34)cc2)cc1,active
5,COc1ccc(CN(C)C[C@@H]2OCCCC[C@@H](C)Oc3ccc(NC(=O)c4ccncc4)cc3C(=O)N([C@H](C)CO)C[C@H]2C)cc1,inactive
6,C[C@H]1CN([C@@H](C)CO)C(=O)Cc2cc(NC(=O)C3CCCCC3)ccc2O[C@H]1CN(C)Cc1ccc(Oc2ccccc2)cc1,active
7,CC(C)NC(=O)Nc1ccc2c(c1)C(=O)N([C@H](C)CO)C[C@@H](C)[C@@H](CN(C)S(=O)(=O)c1cn(C)cn1)O2,inactive
8,C[C@@H]1CN([C@H](C)CO)C(=O)c2cc(Br)cnc2O[C@H]1CN(C)Cc1ccc2c(c1)OCO2,inactive
9,COc1ccc(NC(=O)Nc2cccc3c2O[C@H](CN(C)Cc2ccc(-c4ccccc4)cc2)[C@@H](C)CN([C@H](C)CO)C3=O)cc1,inactive
10,C[C@@H]1CN([C@H](C)CO)C(=O)c2cc(NC(=O)Nc3ccc4c(c3)OCO4)ccc2O[C@@H]1CN(C)Cc1ccc(Oc2ccccc2)cc1,active
11,C[C@@H]1CN([C@H](C)CO)C(=O)c2cc(NS(=O)(=O)c3ccc(F)cc3)ccc2O[C@H]1CN(C)Cc1ccc(Oc2ccccc2)cc1,inactive
12,Cc1noc(C)c1S(=O)(=O)N(C)C[C@@H]1OCCCC[C@@H](C)Oc2ccc(NC(=O)Nc3ccccc3)cc2C(=O)N([C@H](C)CO)C[C@H]1C,inactive
13,CCCCCCCCCCNc1cc(CO)c2cc[nH]c2c1,inactive
14,Cn1nnc2c(Cl)ncnc21,inactive
15,Cc1ccc(S(=O)(=O)Nc2ccc3c(c2)CC(=O)N([C@H](C)CO)C[C@@H](C)[C@@H](CN(C)S(=O)(=O)c2ccc(F)cc2)O3)cc1,inactive
16,C[C@@H]1CCCCO[C@H](CN(C)Cc2ccc(C(F)(F)F)cc2)[C@H](C)CN([C@@H](C)CO)C(=O)c2cc(NC(=O)Nc3ccccc3)ccc2O1,inactive
17,C[C@@H]1CCCCO[C@H](CN(C)C(=O)Nc2cccc3ccccc23)[C@@H](C)CN([C@H](C)CO)C(=O)c2cc(NS(=O)(=O)c3ccc(Cl)cc3)ccc2O1,active
18,C[C@@H]1CN([C@@H](C)CO)S(=O)(=O)c2ccc(C#Cc3ccccc3F)cc2O[C@@H]1CN(C)C(=O)c1ccc2c(c1)OCO2,inactive
19,C[C@@H]1CN([C@H](C)CO)C(=O)c2cccc(NS(=O)(=O)c3ccc(Cl)cc3)c2O[C@@H]1CN(C)Cc1ccc(Oc2ccccc2)cc1,inactive
20,C[C@@H]1CN([C@H](C)CO)C(=O)c2c(c3ccccc3n2C)-c2ccccc2CO[C@@H]1CN(C)Cc1ccc(-c2ccccc2)cc1,inactive

row,Compound,cytotoxicity call
1,C[C@H](CO)N1C[C@H](C)[C@@H](CN(C)C(=O)Nc2cccc3ccccc23)Oc2c(NC(=O)Nc3ccccc3)cccc2C1=O,inactive
2,COc1ccc(C#Cc2ccc([C@H]3[C@H]4CN(S(=O)(=O)c5cn(C)cn5)CCCCN4[C@H]3CO)cc2)cc1,inactive
3,C[C@@H]1CCCCO[C@@H](CN(C)S(=O)(=O)c2ccc(Cl)cc2)[C@H](C)CN([C@@H](C)CO)C(=O)c2cc(NC(=O)Nc3cccc4ccccc34)ccc2O1,inactive
4,CCCN(C)C[C@H]1OCCCC[C@H](C)Oc2ccc(NC(=O)NC3CCCCC3)cc2C(=O)N([C@@H](C)CO)C[C@H]1C,inactive
5,Cc1ccc(OCCn2c(CC(C)(C)C)nc3ccccc32)cc1,inactive
6,CN(Cc1ccc(/C=C/C(=O)Nc2ccc(-c3cccs3)cc2N)cc1)CC12CC3CC(CC(C3)C1)C2,inactive
7,C[C@@H]1CN([C@@H](C)CO)S(=O)(=O)c2ccc(C#CC(C)(C)O)cc2O[C@@H]1CN(C)Cc1ccc(F)cc1,inactive
8,CN(C)CCCNC(=O)C[C@H]1CC[C@H]2[C@@H](COC[C@@H](O)CN2S(=O)(=O)c2ccc(Cl)cc2)O1,inactive
9,C[C@@H]1CN([C@H](C)CO)C(=O)c2cccc(NC(=O)Nc3ccc(C(F)(F)F)cc3)c2O[C@@H]1CN(C)Cc1ccccc1,inactive
10,C[C@@H]1CCCCO[C@H](CN(C)Cc2ccc(C(F)(F)F)cc2)[C@H](C)CN([C@H](C)CO)C(=O)c2cc(NS(=O)(=O)c3cccs3)ccc2O1,inactive
11,COc1ccc(S(=O)(=O)N(C)C[C@H]2OCCCC[C@@H](C)Oc3ccc(NC(=O)CCC(F)(F)F)cc3C(=O)N([C@@H](C)CO)C[C@@H]2C)cc1,inactive
12,C[C@@H]1CCCCO[C@@H](CN(C)C(=O)Cc2ccccc2)[C@@H](C)CN([C@@H](C)CO)C(=O)c2cc(NS(=O)(=O)c3ccc(Cl)cc3)ccc2O1,inactive
13,CO[C@H]1CN(C)C(=O)c2cc(NC(=O)Nc3ccc(Cl)cc3)ccc2OC[C@@H](C)N(C(=O)Nc2c(C)noc2C)C[C@H]1C,inactive
14,C[C@@H]1CN([C@@H](C)CO)C(=O)c2cc(NC(=O)Nc3ccccc3)ccc2O[C@@H](C)CCCCO[C@@H]1CN(C)CC1CCCCC1,active
15,C[C@@H]1CN([C@@H](C)CO)C(=O)c2cccc(NS(=O)(=O)c3cccs3)c2O[C@H]1CN(C)C(=O)Nc1cccc2ccccc12,inactive
16,C[C@@H]1CN([C@H](C)CO)C(=O)c2cccc(NC(=O)C3CCOCC3)c2O[C@@H]1CN(C)Cc1ccc2c(c1)OCO2,inactive
17,C[C@@H]1CN([C@H](C)CO)S(=O)(=O)c2ccc(/C=C/c3ccccc3)cc2O[C@H]1CN(C)C(=O)Nc1cc(F)ccc1F,active
18,C[C@H](CO)N1C[C@H](C)[C@@H](CN(C)C(=O)Nc2ccc(C(F)(F)F)cc2)Oc2c(NC(=O)NC3CCCCC3)cccc2C1=O,inactive
19,C[C@H]1CN([C@@H](C)CO)C(=O)Cc2cc(NC(=O)Nc3ccc4c(c3)OCO4)ccc2O[C@H]1CN(C)Cc1ccc(C(F)(F)F)cc1,inactive
20,C[C@@H]1CN([C@H](C)CO)C(=O)c2cc(NC(=O)Nc3ccc(F)cc3)ccc2O[C@@H]1CN(C)Cc1ccc(-c2ccccc2)cc1,active

row,Compound,cytotoxicity call
1,C[C@H]1CCCCO[C@@H](CN(C)CC2CCCCC2)[C@@H](C)CN([C@@H](C)CO)C(=O)c2cc(NC(=O)Nc3cccc4ccccc34)ccc2O1,inactive
2,COc1ccc(NC(=O)Nc2ccc3c(c2)C(=O)N([C@@H](C)CO)C[C@H](C)[C@@H](CN(C)Cc2ccc(C(F)(F)F)cc2)O3)cc1,inactive
3,COc1ccc(S(=O)(=O)N(C)C[C@@H]2Oc3ccc(NC(=O)Nc4c(C)noc4C)cc3CC(=O)N([C@@H](C)CO)C[C@H]2C)cc1,inactive
4,C[C@@H]1CCCCO[C@H](CN(C)CC2CCCCC2)[C@@H](C)CN([C@H](C)CO)C(=O)c2cc(NC(=O)Nc3cccc4ccccc34)ccc2O1,active
5,COc1ccc(S(=O)(=O)N[C@H]2C=C[C@H](CC(=O)N3CCC(Cc4ccccc4)CC3)O[C@@H]2CO)cc1,inactive
6,COc1ccc(S(=O)(=O)Nc2ccc3c(c2)C(=O)N([C@H](C)CO)C[C@@H](C)[C@H](CN(C)Cc2ccc(Cl)c(Cl)c2)OCCCC[C@H](C)O3)cc1,active
7,C[C@@H]1CN([C@@H](C)CO)C(=O)c2cccc(NC(=O)CCCCCC(=O)Nc3ccccc3N)c2O[C@@H]1CN(C)Cc1ccccc1,inactive
8,C[C@@H]1CN([C@H](C)CO)C(=O)c2cccc(NC(=O)Nc3ccc(C(F)(F)F)cc3)c2O[C@H]1CN(C)Cc1ccc2c(c1)OCO2,inactive
9,CC(C)(C)NCCCCOc1ccc(Cl)cc1C(C)(C)C,inactive
10,O=C(C[C@@H]1CC[C@H]2[C@@H](COC[C@H](O)CN2C(=O)Nc2cc(Cl)cc(Cl)c2)O1)N1CCOCC1,inactive
11,CC1(C)CC[C@]2(C(=O)O[C@H]3O[C@@H](CO)[C@@H](O)[C@@H](O)[C@@H]3O)CC[C@]3(C)C(=CC[C@H]4[C@@]5(C)C[C@@H](O)[C@H](O[C@H]6O[C@H](C(=O)O)[C@@H](O)[C@@H](O)[C@@H]6O)C(C)(C)[C@@H]5CC[C@]43C)[C@@H]2C1,inactive
12,CO[C@@H]1[C@H](O[P@@](=O)(S)OC[C@H]2O[C@@H](n3cnc4c(N)ncnc43)C[C@@H]2O)[C@@H](CO)O[C@H]1n1ccc(=O)[nH]c1=O,active
13,Cn1c(=O)c(F)c(Nc2ccc(I)cc2F)c2c(=O)n(C[C@@H](O)CO)cnc21,active
14,C[C@@H]1CN([C@@H](C)CO)S(=O)(=O)c2ccc(C#CC3CC3)cc2O[C@H]1CN(C)Cc1ccc(F)cc1,inactive
15,COc1ccccc1C#Cc1ccc2c(c1)O[C@H](CN(C)Cc1cccnc1)[C@H](C)CN([C@@H](C)CO)S2(=O)=O,inactive
16,Cc1ccc(S(=O)(=O)Nc2ccc3c(c2)CC(=O)N([C@H](C)CO)C[C@H](C)[C@@H](CN(C)Cc2ccc(-c4ccccc4)cc2)O3)cc1,inactive
17,C=CC[C@H](CC(=O)N(CCO)Cc1ccccc1)C(=O)N[C@H](COC(=O)[C@H](CC=C)NC(=O)OCC1c2ccccc2-c2ccccc21)C(C)(C)C,inactive
18,C=CC[C@@H](CC(=O)N(CCO)Cc1ccccc1)C(=O)N[C@H](COC(=O)[C@@H](CC=C)Cc1ccc(F)cc1)c1ccccc1,inactive
